# Assay outcomes (PubChem BioAssay)
# Sampled rows, rich in hits. Any-hit rate of the full collection: about 4.5%.
# ssDAF-12 act: S. stercoralis DAF-12 nuclear receptor activators, primary screen, cell-based, luminescence, HEK293, GRIP1 co-expression, lit1-tk-luc; Nuclear hormone receptor DAF-12 (Strongyloides stercoralis); HEK293 ssDAF-12/GRIP1 lit1-tk-luc reporter; % of 3 µM dafachronic acid response; activation, % at 6.8 µM; 1% of 370,000 active; AID 652126, 2013;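 active = activation above the mean over all tested compounds plus 3 SD, cut at about 0.9% in these data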;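 also: 0% = DMSO-only wells and 100% = 3 µM delta7-dafachronic acid wells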
# hgDAF-12 ag: H. glycines DAF-12 receptor agonists, primary screen, cell-based, luminescence, HEK293, GAL4 fusion, UAS-luciferase. HEK293 GAL4-hgDAF12 UAS-luciferase reporter, agonist luminescence; normalized to butyrate control. activation, % at 6.8 µM. 1.8% of 370,000 active. AID 687014, 2013;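 active = activation above a cutoff set at the mean of all screened compounds plus 3 SD, cut at about 10% in these data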;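 also: 0% = DMSO wells and 100% = sodium butyrate wells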
# DAX1 inh-1: DAX1 (NR0B1) inhibitors, primary screen, cell-based, HEK293, Gal4-DAX1, luciferase luminescence; HEK293 Gal4-DAX1 luciferase reporter; inhibition, % at 6.75 µM; 0.99% of 340,000 active;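 active = inhibition above the mean over all tested compounds plus 3 SD, cut at about 4.2% in these data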;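 also: 0% = DAX1-transfected cells with DMSO and 100% = empty-vector control cells with DMSO; inhibition shows as a rise in luminescence from relieved DAX1 repression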
# Target sequence (P51843 207-470 limits assumed): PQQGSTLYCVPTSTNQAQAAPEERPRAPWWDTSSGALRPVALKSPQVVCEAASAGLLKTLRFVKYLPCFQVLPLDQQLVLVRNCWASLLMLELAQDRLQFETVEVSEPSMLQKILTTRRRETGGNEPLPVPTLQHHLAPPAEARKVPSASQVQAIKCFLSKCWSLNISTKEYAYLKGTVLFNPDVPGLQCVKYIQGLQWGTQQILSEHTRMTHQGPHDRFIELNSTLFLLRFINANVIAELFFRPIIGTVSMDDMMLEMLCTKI
# DAX1 inh-2: DAX1 (NR0B1) inhibitors on StAR promoter, primary screen, cell-based, luminescence, SF-1 (NR5A1), full-length DAX-1; inhibition, % at 6.8 µM; HEK293T StAR-luciferase reporter, SF-1/DAX-1 repression relief; 1.1% of 370,000 active;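 active = inhibition above the mean over all tested compounds plus 3 SD, cut at about 3.6% in these data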;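 also: 0% = DAX-1 cells with DMSO and 100% = cells lacking DAX-1 with DMSO; higher inhibition means more luminescence from relief of DAX-1 repression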
# hcDAF12 agonist: H. contortus DAF-12 nuclear receptor activators, primary screen, cell-based, luminescence, HEK293, lit1-tk-luc reporter; 1.4% of 370,000 active; HEK293 hcDAF-12 lit1-tk-luc reporter; 0% DMSO, 100% Δ7-dafachronic acid; activation, % at 6.8 µM; AID 652067, 2013;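 active = activation above the mean of all tested compounds plus 3 SD, cut at about 5.5% in these data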;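 also: 100% = response to 3 µM Δ7-dafachronic acid high control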
# GAA850 FXN act: FXN promoter activators, primary screen, cell-based, luciferase luminescence, HEK293 lucGAA850. HEK293 lucGAA850 FXN promoter luciferase reporter, 24 h; percent of 10 µM SAHA response. activation, % at 6 µM. 0.56% of 360,000 active. AID 540364, 2011;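 active = activation above the average of all compounds screened plus 3 SD, cutoff fixed separately per campaign, cut at about 7.5% in these data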;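 also: 0% = DMSO wells and 100% = 10 µM SAHA wells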
# An asterisk follows results filed as active; . = no result given.
SMILES,ssDAF-12 act,hgDAF-12 ag,DAX1 inh-1,DAX1 inh-2,hcDAF12 agonist,GAA850 FXN act
CCC[C@@H](/C=C/C(=O)OC(C)(C)C)Sc1ccc(OC)cc1,-1,4,.,1,-1,.
O=C(O)CCCC(=O)Nc1ccc(Oc2ncnc3cc(Cl)ccc23)nc1,-2,-2,5.9*,0,0,0
COC(=O)c1cc(C2(c3c[nH]c4ccccc34)CCN(C(=O)OC(C)(C)C)CC2)n2ccccc12,-1,2,.,-1,1,.
Cn1ncc2c(NCc3ccccc3)nc(NCCCO)nc21,-1,-1,0,0,1,1
CC(=O)c1cccc(OCc2cc(C(=O)N(C)CCC3CCOCC3)no2)c1,-1,4,1,2,1,3
Cc1ccc(NCCC(=O)c2cccs2)cc1,1.4*,12*,2,4.2*,5,7
COC(=O)[C@]12C[C@H](CC(=O)N3CCOCC3)C(=O)N(Cc3ccc4c(c3)OCO4)C1=C[C@H](C(C)(C)C)O[C@@H]2C,-1,1,.,-1,-1,.
O=C(NCCCN1CCOCC1)c1ccccc1N1C(=O)[C@@H]2Cc3c([nH]c4ccccc34)C(c3ccccc3)N2C1=O (stereo partly specified),0,4,.,0,5.8*,-5
COc1ccc(CN=Cc2c(O)[nH]c3ccccc23)cc1,-1,8,1,0,2,2
Cc1cccc(/C=N/NC(=O)c2ccc3c(c2)OCCO3)c1O,1.1*,6,-3,0,4,-6
C/C(=N\NC(=O)C(O)c1ccccc1)c1ccc(Cl)cc1 (stereo unspecified),1.4*,-1,2,1,-1,1
N=c1sccn1CC(=O)Nc1ccc(Cl)cc1[N+](=O)[O-],-1,2,4.4*,-1,2,1
O=C(NCCCN1CCCC1=O)c1cc2nc(-c3ccco3)cc(C(F)(F)F)n2n1,1.0*,-3,0,0,1,2
CC1(C)CC(NC(=O)c2ccc(Cl)cc2)CC(C)(C)N1,0,0,3,0,-2,3
Cn1ccc2cc(-c3csc(N4CCC(C(N)=O)CC4)n3)ccc21,0,3,1,0,1,-1
Cc1ccc(C)c(NC(=S)Nc2ncccc2C)c1,0,12*,1,2,2,5
Cc1ccccc1C(=O)NC1CCN(Cc2ccccc2)CC1,1.4*,0,0,0,1,0
Cc1nc(-c2ccc3c(c2)OCCO3)cs1,-1,5,1,2,2,6
NNC(=O)c1ccc(COc2ccc3c(c2)CCC3)o1,-1,11*,1,0,-1,4
O=C(Cn1c(=O)oc2ccccc21)N1CCN(c2ccccc2)CC1,-1,-2,0,0,0,2
O=[N+]([O-])c1cccc(NCCCN2CCC(C(O)(c3ccccc3)c3ccccc3)CC2)c1,-1,1,.,0,1,.
COC(=O)c1cnn(-c2cc(Oc3ccccc3)ncn2)c1N,-1,5,1,0,-1,4
Oc1ccc(-c2csc(Nc3ncccn3)n2)c(O)c1,0,25*,2,2,0,3
CC(CNc1nc2ccc(Cl)cc2n2cnnc12)c1ccccc1 (stereo unspecified),-2,-2,5.5*,0,-2,1
O=C(NC1CCCCCC1)C1CCN(S(=O)(=O)c2cccc3cccnc23)CC1,0,-1,6.1*,-2,-1,0
SMILES,ssDAF-12 act,hgDAF-12 ag,DAX1 inh-1,DAX1 inh-2,hcDAF12 agonist,GAA850 FXN act
O=C(CSc1nnc(-c2ccncc2)n1-c1ccccc1)Nc1ccc2c(c1)OCCO2,-1,-4,.,0,0,.
O=c1cc(-c2cccc(Br)c2)oc2cccc(O)c12,0,0,0,0,5.8*,1
c1ccc(-c2nnc(-c3ccco3)o2)cc1,0,11*,3,2,5.8*,2
C#CCOCC1CN(c2ccccc2)C(=O)O1 (stereo unspecified),-1,-2,4.2*,-1,0,0
COc1ccc(NC(=O)c2ccc3c(c2)NC(=O)CS3)cc1,-1,5,1,4.4*,4,1
CC/C(=N/Nc1cccc(Cl)c1)c1cnnc(SC)n1,-1,-4,4.6*,0,2,4
O=C(CCC1CCCC1)NCc1cccs1,-1,2,1,-1,0,2
CC1CCN(C(=O)COC(=O)c2ccc3c(c2)OCO3)CC1,-1,12*,1,1,2,4
C=CCN(CC#Cc1ccccc1)CC1CC1,-1,1,.,0,-2,.
CCC(NC(=O)c1ccc2c(ccn2Cc2cccc(-c3ccccc3C(=O)O)c2)c1)c1ccccc1 (stereo unspecified),-1,-2,.,-2,-1,.
CCC[C@H]1[C@@H](OC(=O)NC2CCC2)CC[C@@]23CCCN2C(=O)CCC[C@@H]13,-1,0,.,.,0,.
Cc1ccc(-c2cc(C(=O)NN=Cc3ccc(N(C)C)cc3)[nH]n2)cc1C,-1,4,.,0,3,.
ClCc1cc2ccccc2nc1Cl,-1,2,-1,0,3,2
COc1ccc(-c2cn3cc(C(=O)NN)ccc3n2)cc1,-1,12*,-1,2,1,2
CCc1c(C)nc(SCC(=O)NNC(=O)c2ccco2)[nH]c1=O,0,2,1,1,6.0*,2
CC(=O)Nc1ccc2c(c1)OCO2,-1,-4,-1,0,-1,2
O=C(CCS(=O)(=O)c1ccccc1)N(CCCN1CCOCC1)c1nc2c(F)cccc2s1,-1,2,-1,1,1,5
Cc1c(C(=O)Oc2ccc(Cl)cc2)n(C)oc1=O,-1,1,0,0,0,1
COC(=O)c1cccc(NC(=O)c2cc3ccccc3o2)c1,0,12*,-1,2,3,3
Cc1cccc(-n2nnc(C(=O)Nc3ccc(F)cc3)c2N)c1,0,12*,1,2,3,1
